Assay results from PubChem BioAssay (NCI).
Compounds without any hit were thinned out: in the full panel of roughly 79,000, 15% have a hit. A number with no mark means an inactive call. Active and inactive are the calls of the source. Rule as the data show it: active = growth inhibition above about 70%; inactive = the rest.

Assay: NCI Yeast Anticancer Drug Screen. Data for the wt1 strain (AID 149);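 also: 0% = growth of vehicle-treated wt1 cultures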
Conditions: S. cerevisiae wt1 strain (SPY 50644) growth inhibition, hits give high values
Method: Growth inhibition of yeast strains with defined genetic alterations is measured as a screen for potential anti-cancer activity. Selected strains with alterations in DNA damage repair or cell cycle control were exposed to compounds and growth inhibition was measured relative to vehicle treated controls. The strain used in this assay is wt1

| Structure (SMILES) | growth inhibition (at 1.2 µM) | growth inhibition (at 3.7 µM) | growth inhibition (at 11.0 µM) | growth inhibition (at 33.0 µM) | growth inhibition (at 100.0 µM) |
| --- | --- | --- | --- | --- | --- |
| C/C(CCl)=N/NC1=NC(c2ccccc2Cl)P(=O)(NCCCNP2(=O)SC(N/N=C(/C)CCl)=NC2c2ccccc2Cl)S1 (stereo not given) | 3% | -4% | -5% | -3% | -1% |
| C[CH2][Sn]([CH2]C)([O]S(C)(=O)=O)[O]S(C)(=O)=O | -27% | -9% | -15% | -12% | -2% |
| O=C1c2ccc3ccccc3c2CCC1N1CCCCC1 (stereo not given) | 3% | 11% | 9% | 27% | 97% (active) |
| COC(=O)C(F)C(Br)C(=O)OC (stereo not given) | -3% | 74% (active) | 97% (active) | 98% (active) | 99% (active) |
| CC1=C(N2CC2)C(=O)c2ccccc2C1=O | -5% | -6% | -6% | -2% | 41% |
| Oc1cccnc1[Se] | -2% | -3% | -4% | 46% | 99% (active) |
| O=[N+]([O-])c1cc([As](Br)c2ccc(O)c([N+](=O)[O-])c2)ccc1O | 10% | 70% (active) | 99% (active) | 98% (active) | 98% (active) |
| CCCCCCCCCCCCCCCCP(=O)(O)OCC(N)C(=O)O (stereo not given) | -38% | -46% | -46% | -31% | 97% (active) |
